Where “and” joins values, the source holds several entries; their conditions need not be identical. Equal values may be shown once. Unmarked numbers belong to inactive results. Records with an inconclusive call do not appear. Calls of active or inactive are those of the source. Unless noted, the call rests on the fitted dose curve; in most records, active means well fitted curve in the direction sought with a large enough effect in the repeat runs; inconclusive means weak or mixed curves; inactive means no such curve, though single readings can be large; an effect the other way counts as inactive or inconclusive.
Key:
[1] = qHTS assay for small molecule agonists of the antioxidant response element (ARE) signaling pathway (AID 651741; active means well fitted activation curve with a large enough effect in the signal ratio; the % refers to the signal ratio; further: potency means the concentration at half of the fitted maximal effect)
How it was run: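 CellSensor ARE-bla HepG2 cells (2,000/well) carrying ARE-driven beta-lactamase, exposed 16 h at 37 C. LiveBLAzer B/G FRET substrate added for 2 h at room temperature; fluorescence intensity read.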

[2] = qHTS assay for small molecule activators of the p53 signaling pathway (AID 651743; active means well fitted activation curve with a large enough effect in the signal ratio, not every such curve was filed as active; the % refers to the signal ratio; further: series mostly up to about 92 µM; % of control where 0% means no effect); details: HCT-116 p53RE-bla, beta-lactamase FRET ratio, 16 h; activation: stronger effect = higher value
How it was run: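 p53RE-bla HCT-116 cells carrying a beta-lactamase reporter under p53 response elements were exposed to compounds for 16 hours at 37 C. Reporter activity read as fluorescence after 2 hours at room temperature with LiveBLAzer B/G FRET substrate.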

[3] = qHTS assay for small molecule activators of the nuclear factor-kappa B (NF-kB) signaling pathway (AID 651749; active means well fitted activation curve with a large enough effect in the signal ratio; the % refers to the signal ratio; further: series mostly up to about 77 µM; % of control where 0% means no effect); details: NF-kB-bla ME-180 cells, beta-lactamase FRET ratio, 16 h; stronger effect = higher value
How it was run: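 NF-kB-bla ME-180 cells carrying a beta-lactamase reporter under an NF-kB response element, 2,000 cells/well, exposed to compound for 16 hr at 37C; FRET-based beta-lactamase fluorescence read-out of pathway activation.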

[4] = qHTS assay for environmental chemicals that activate the Aryl hydrocarbon Receptor (AhR) signaling pathway (AID 651777; active means well fitted curve in the direction sought with a large enough effect; an effect the other way counts as inactive or inconclusive; further: nearly all actives have a fitted effect of over 15% in size; further: potency means the concentration at half of the fitted maximal effect; on activation: % of control where 0% means no effect); details: 1A2-DRE human hepatoma cells, luciferase, 24 h; activation: stronger effect = higher value
How it was run: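 Concentration–response screening used 1,200 1A2-DRE cells per well, 24 hr compound exposure (37 C, 5% CO2), and One-Glo luminescence as the AhR-driven CYP1A2 reporter signal.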

[5] = qHTS assay for small molecule agonists of the antioxidant response element (ARE) signaling pathway measured by Nrf2-dependant transcriptional activity (AID 720636); further: potency means the concentration at half of the fitted maximal effect;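 on activation: HepG2 cells with an ARE-driven luciferase reporter; % of control where 0% means no effect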
How it was run: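 Attachment 6 hr at 37 C, then compound versus DMSO vehicle for 16 hr in ARE-luc HepG2 cells (1% dialyzed FBS); luminescence recorded 30 min after ONE-Glo addition at room temperature.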

[6] = qHTS assay for small molecule agonists of the antioxidant response element (ARE) signaling pathway measured by Nrf2-dependant transcriptional activity - cell viability counter screen (AID 720653); details: ARE-bla HepG2 viability, CellTiter-Glo ATP luminescence, 16 h; max response: stronger effect = lower value; further: on the % scale 0 is the no-effect control and ±100 the full control effect
How it was run: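 ARE-bla HepG2 cells treated with compounds for 16 h at 37C; this counter screen measures viability as intracellular ATP by CellTiter-Glo luminescence after 30 min at room temperature.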

[7] = molecular target: Peroxisome proliferator-activated receptor alpha (Homo sapiens) (UniProt Q07869); experiment: qHTS assay for small molecule agonists of the peroxisome proliferator-activated receptor alpha (PPARalpha) signaling pathway (AID 651778; active means well fitted curve in the direction sought with a large enough effect; an effect the other way counts as inactive or inconclusive; further: % of control where 0% means no effect); details: PathHunter PPARalpha complementation, chemiluminescence, 6 h; max response: stronger effect = higher value
How it was run: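 Enzyme-fragment complementation assay in which ligand-bound PPARalpha translocates and forms an active enzyme that generates chemiluminescence. Cells were plated overnight, exposed to compound for 6 hr at 37 C, and then given detection reagent for 60 min at room temperature.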

[8] = molecular target: Tumor necrosis factor (Homo sapiens) (UniProt P01375); experiment: qHTS assay to identify small molecules that stimulate Tumor Necrosis Factor-alpha (TNF-alpha) secretion (AID 651757; active means well fitted curve in the direction sought with a large enough effect in the signal ratio; the % refers to the signal ratio; further: 0% is about no effect)
How it was run: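 THP-1 cells (3000/well) exposed to compounds 17 hrs at 37 C. Secreted TNF-alpha detected by HTRF with cryptate- and XL665-labeled anti-TNF-alpha antibodies after 3 hr at room temperature.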

[9] = molecular target: Nuclear receptor ROR-gamma (Homo sapiens) (UniProt P51449); experiment: qHTS assay for small molecule antagonists of the retinoid-related orphan receptor gamma (ROR-gamma) signaling pathway (AID 651802; active means well fitted curve in the direction sought with a large enough effect; an effect the other way counts as inactive or inconclusive;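 further: luciferase reporter luminescence driven by ROR response element; series mostly up to about 92 µM; on the % scale 0 is the no-effect control and ±100 the full control effect; nearly all actives have a fitted effect of over 60% in size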)
How it was run: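 CHO cells with TET-inducible ROR-gamma and RORE-luciferase reporter, dosed then doxycycline-induced. After 16 h at 37C, One-Glo luminescence read; decreased signal indicates antagonism.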

[10] = qHTS assay for small molecule antagonists of the retinoid-related orphan receptor gamma (ROR-gamma) signaling pathway - cell viability counter screen (AID 720652);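 further: series mostly up to about 92 µM; compound exposure lasted 16 hr before ATP read; on the % scale 0 is the no-effect control and ±100 the full control effect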
How it was run: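 CHO cells carrying TET-inducible ROR and RORE-luciferase reporter, plated 5 hr, then dosed with compound plus doxycycline. After 16 hr at 37 C, viability read as intracellular ATP by CellTiter-Glo luminescence.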

[11] = qHTS assay for small molecule disruptors of the mitochondrial membrane potential - 1 hr assay (AID 651754; calls by dose curve; further: on the % scale 0 is the no-effect control and ±100 the full control effect; nearly all actives have a fitted effect of over 35% in size)
How it was run: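 HepG2 cells, attached overnight, were exposed to compound for 1 hr at 37C, then stained 30 min with a potentiometric dye. Ratio of red aggregate (590nm) to green monomer (535nm) fluorescence reports membrane potential; collapse shifts signal toward green.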

[12] = qHTS assay for small molecule disruptors of the mitochondrial membrane potential - 5 hr assay (AID 651755; calls by dose curve; further: on the % scale 0 is the no-effect control and ±100 the full control effect; nearly all actives have a fitted effect of over 40% in size)
How it was run: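 HepG2 cells (2,000/well), attached overnight, exposed to compound 5 hr at 37C, then Mito-MPS dye 30 min. Fluorescence read for monomers (490/535 nm) and aggregates (540/590 nm).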

[13] = molecular target: Tyrosine-protein kinase Yes (Homo sapiens) (UniProt P07947); experiment: qHTS for small molecule inhibitors of Yes1 kinase: Primary Screen (AID 686947; active means well fitted curve in the direction sought with a large enough effect; an effect the other way counts as inactive or inconclusive; further: nearly all actives have a fitted effect of over 60% in size; further: potency means the concentration at half of the fitted maximal effect)
How it was run: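 Yes1 (4 nM) preincubated 20 min with compound, then 60 min room-temperature reaction with 0.1 mM ATP and 0.3 mg/mL poly(E4Y) in pH 7.5 Tris, 10 mM MgCl2. ADP measured by ADP-Glo luminescence, normalised to enzyme/no-enzyme controls.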

[14] = qHTS for small molecule inhibitors of Yes1 kinase: Counter Assay (AID 686950; active means well fitted curve in the direction sought with a large enough effect; an effect the other way counts as inactive or inconclusive;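 further: no kinase present so only ADP-Glo detection of a fixed ADP amount is tested; luminescence from ADP-Glo reporting ADP in a fixed ATP and ADP mixture; series mostly up to about 77 µM; 0% = DMSO wells with ATP plus ADP and -100% = ATP-only wells without ADP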)
How it was run: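 Enzyme-free detection counter-screen: compounds preincubated 20 min in buffer, then 0.08 mM ATP plus 0.02 mM ADP added for 60 min at room temperature; ADP-Glo luminescence. Buffer 50 mM Tris pH 7.5, 10 mM MgCl2, 150 mM NaCl; normalized to ATP+ADP and ATP-only controls.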

Peroxisome proliferator-activated receptor alpha (Homo sapiens), sequence (Q07869 whole entry, looked up, the tested form may be a part): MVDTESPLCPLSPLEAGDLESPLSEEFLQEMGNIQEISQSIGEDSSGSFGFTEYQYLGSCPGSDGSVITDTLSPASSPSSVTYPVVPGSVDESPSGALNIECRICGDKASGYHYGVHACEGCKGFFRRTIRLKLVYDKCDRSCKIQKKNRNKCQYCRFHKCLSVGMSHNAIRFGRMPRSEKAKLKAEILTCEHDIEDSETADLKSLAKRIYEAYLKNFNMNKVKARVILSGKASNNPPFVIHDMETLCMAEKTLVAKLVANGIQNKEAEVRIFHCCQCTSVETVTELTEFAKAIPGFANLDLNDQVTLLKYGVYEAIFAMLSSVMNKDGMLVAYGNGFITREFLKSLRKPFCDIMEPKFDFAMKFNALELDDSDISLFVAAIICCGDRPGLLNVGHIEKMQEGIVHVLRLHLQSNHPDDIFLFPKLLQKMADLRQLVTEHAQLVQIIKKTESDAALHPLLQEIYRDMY
Tumor necrosis factor (Homo sapiens), sequence (P01375 whole entry, looked up): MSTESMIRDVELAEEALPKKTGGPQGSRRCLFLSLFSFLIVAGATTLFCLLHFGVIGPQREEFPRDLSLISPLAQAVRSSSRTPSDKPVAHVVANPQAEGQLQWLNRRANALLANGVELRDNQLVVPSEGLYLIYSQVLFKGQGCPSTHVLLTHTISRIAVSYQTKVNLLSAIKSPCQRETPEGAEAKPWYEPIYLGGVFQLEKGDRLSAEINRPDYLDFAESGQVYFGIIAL
Nuclear receptor ROR-gamma (Homo sapiens), sequence (P51449 whole entry, looked up): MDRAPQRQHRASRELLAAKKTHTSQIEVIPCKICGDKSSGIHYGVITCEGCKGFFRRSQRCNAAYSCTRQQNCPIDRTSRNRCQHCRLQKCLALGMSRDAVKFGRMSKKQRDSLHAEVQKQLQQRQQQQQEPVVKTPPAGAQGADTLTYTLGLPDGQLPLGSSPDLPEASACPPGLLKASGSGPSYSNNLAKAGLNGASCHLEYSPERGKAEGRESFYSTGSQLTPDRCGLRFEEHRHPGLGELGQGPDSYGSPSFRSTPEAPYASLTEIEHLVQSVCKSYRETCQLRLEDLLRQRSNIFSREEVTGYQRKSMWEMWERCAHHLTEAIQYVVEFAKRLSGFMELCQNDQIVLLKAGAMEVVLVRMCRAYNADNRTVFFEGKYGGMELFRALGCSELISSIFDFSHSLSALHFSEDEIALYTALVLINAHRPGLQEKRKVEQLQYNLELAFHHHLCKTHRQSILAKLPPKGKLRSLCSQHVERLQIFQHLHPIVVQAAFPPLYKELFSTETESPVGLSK
Tyrosine-protein kinase Yes (Homo sapiens), sequence (P07947 whole entry, looked up): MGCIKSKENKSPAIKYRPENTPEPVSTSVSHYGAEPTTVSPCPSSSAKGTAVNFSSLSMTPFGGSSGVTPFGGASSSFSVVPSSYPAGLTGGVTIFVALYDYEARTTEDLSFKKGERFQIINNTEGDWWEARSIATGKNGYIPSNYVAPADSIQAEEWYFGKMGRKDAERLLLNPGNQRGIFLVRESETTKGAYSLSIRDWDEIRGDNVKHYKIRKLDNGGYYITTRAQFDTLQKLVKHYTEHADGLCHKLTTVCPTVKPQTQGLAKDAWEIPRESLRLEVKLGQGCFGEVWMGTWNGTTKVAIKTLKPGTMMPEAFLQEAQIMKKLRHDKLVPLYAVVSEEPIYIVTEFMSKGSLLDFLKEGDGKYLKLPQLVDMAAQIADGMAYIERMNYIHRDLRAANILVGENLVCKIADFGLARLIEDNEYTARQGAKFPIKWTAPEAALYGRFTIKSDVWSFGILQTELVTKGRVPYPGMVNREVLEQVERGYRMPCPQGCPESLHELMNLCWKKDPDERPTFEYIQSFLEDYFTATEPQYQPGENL

CS(=O)(=O)c1ccc(C(=O)C2C(=O)CCCC2=O)c([N+](=O)[O-])c1
Potency [1]: 54.5 µM (active)
activation [2]: -1.94%
activation [3]: -0.467%
activation [4]: 3.32%
Potency [5]: inactive
max response [6]: -7.62%

CC(C)Oc1cccc(NC(=O)c2ccccc2C(F)(F)F)c1
activation [2]: -2.47%
activation [3]: 1.81%
activation [4]: 11.8%
Potency [5]: inactive
max response [6]: -3.23%

O=C(O)COc1nc(Cl)c(Cl)cc1Cl
activation [2]: 1.93%
activation [3]: 0.434%
activation [4]: 0.732%
max response [7]: -3.53%
Potency [5]: inactive
max response [6]: -15.1%

c1cc2ccc3cccc4ccc(c1)c2c34
activation [2]: 4.51% and 2.05%
activation [3]: -0.548% and 0.897%
outcome [8]: inactive
activation [4]: -0.0456% and 4.28%
Potency [9]: inactive
Potency [5]: inactive
Potency [10]: inactive
max response [6]: -6.01% and -15.3%

OCCCBr
activation [2]: 1.31%
activation [3]: -0.539%
outcome [8]: inactive
activation [4]: 1.3%
Potency [9]: inactive
Potency [5]: inactive
Potency [10]: inactive
max response [6]: 4.92%

CCCCC(CC)COC(=O)c1ccccc1C(=O)OCC(CC)CCCC (stereo not given)
activation [2]: -3.4% and 2.22%
activation [3]: 0.371% and -1.46%
Potency [11]: inactive
Potency [12]: inactive
outcome [8]: inactive
activation [4]: -0.0838% and 0.859%
Potency [5]: inactive
Potency [10]: inactive
max response [6]: -8.88% and -12.5%

CCO/N=C(\CC)C1=C(O)CC(c2c(C)cc(C)cc2C)CC1=O (stereo not given)
activation [2]: 0.237%
activation [3]: 0.436%
activation [4]: -2.09%
Potency [5]: inactive
max response [6]: 1.75%

Nc1ccccc1N
Potency [4]: 39.8 µM (active)

CCCCCCCCCC(CC)c1ccc(S(=O)(=O)O)cc1 (stereo not given)
activation [4]: -1.06%
Potency [5]: inactive
max response [6]: -0.0281% and -4.65%

Nc1ccc(Sc2ccc(N)cc2)cc1
Potency [11]: inactive
Potency [12]: inactive
activation [4]: 6.89% and 6.82%
max response [7]: -3.47% and -0.953%
Potency [9]: inactive
Potency [5]: inactive
Potency [10]: inactive
max response [6]: 10% and -10.9%

C1=CCOCc2cc(ccc2OCCN2CCCC2)Nc2nccc(n2)-c2cccc(c2)OCC1
Potency [13]: 0.0434 µM (active)

[Cl][In]([Cl])[Cl]
Potency [1]: 29.8 µM (active)
Potency [5]: 42.2 µM (active)

Nc1ccc(Cl)cc1
activation [2]: -2.94%
Potency [11]: inactive
Potency [12]: inactive
outcome [8]: inactive
activation [4]: 0.816%
Potency [9]: inactive
Potency [5]: inactive
Potency [10]: inactive
max response [6]: -5.98%

CC1CC(C)C(=O)C(C(O)CC2CC(=O)NC(=O)C2)C1 (stereo not given)
Potency [13]: inactive
outcome [14]: inactive

Cc1cc(O)ccc1Cl
activation [2]: -0.548%
activation [3]: -0.28%
Potency [11]: inactive
Potency [12]: inactive
outcome [8]: inactive
activation [4]: -0.735%
max response [7]: -2.23%
Potency [5]: inactive
Potency [10]: inactive
max response [6]: 3.07%

CN(C)[C@@H]1C(=O)C(C(N)=O)=C(O)[C@@]2(O)C(=O)C3=C(O)c4c(O)cccc4[C@@](C)(O)[C@H]3[C@H](O)[C@@H]12
Potency [12]: inactive
outcome [8]: inactive
activation [4]: 0.477% and 1.23% and -3.54%
Potency [5]: inactive
Potency [10]: inactive
max response [6]: -0.377% and -4.28% and 10.9%

Brc1ccccc1-c1ccccc1
Potency [9]: inactive

CCCCCCCCCCCCCCCC[N+](C)(C)C
activation [3]: 1.41%
activation [4]: 0.975% and 0.339%
Potency [5]: inactive
max response [6]: -27.3% and -1.44%

O=C(Nc1ccccc1-c1ccc(Cl)cc1)c1cccnc1Cl
activation [2]: -6.13%
activation [3]: 0.368%
activation [4]: 0.984%
Potency [5]: inactive
max response [6]: -1.23%

Cc1ccccc1-n1c(Cn2cnc3c(N)ncnc32)nc2cccc(C)c2c1=O
Potency [13]: inactive
outcome [14]: inactive

O=C(O)CCCOc1ccc(Cl)cc1Cl
activation [2]: 3.34%
activation [4]: 4.85%
Potency [5]: inactive
max response [6]: -1.4%

CCOP(=O)(NC(C)C)Oc1ccc(SC)c(C)c1 (stereo not given)
activation [2]: -4.79% and -0.487%
activation [3]: -0.0757% and -0.702%
outcome [8]: inactive
activation [4]: 4% and 2.89%
Potency [9]: inactive
Potency [5]: inactive
Potency [10]: inactive
max response [6]: -14.8% and -8.95%

Cc1nc2cnc3ccc(C#Cc4cccnc4)cc3c2n1-c1ccc(C(C)(C)C#N)cc1
Potency [13]: 2.18 µM (active)

c1cc(-c2cnn3cc(-c4ccc(OCCN5CCCCC5)cc4)cnc23)ccn1
Potency [13]: 0.0547 µM (active)

Source: PubChem BioAssay (NCATS)
